# In all, about 5,500 compounds went through this assay and about 2,000 (36%) were called active. Roughly 18% stayed inconclusive and do not appear here. Some of the results follow. A number with no mark means an inactive call. Rule as the data show it: active = normalized growth mostly below about 0.91 (no sharp cut-off); inconclusive = no clear call, values can overlap the other calls; inactive = mostly above about 0.92.
# Test: chemical genetic growth profiling, strain panel (AID 1159580);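 also: tested at 20 µM; growth read once vehicle control cultures reached saturation at 30 °C; 1 = growth at the plate median or of vehicle wells; lower values mean less growth of the strain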
# Settings: S. cerevisiae deletion strains, growth OD
compound,measurement,setting,value
C=C1CC2C(CCC3(C)C(=O)CCC23)C2(C)C=CC(=O)C=C12 (stereo unspecified),normalized growth,"locus YAL021C, strain ccr4, active compounds read low",0.958
same,normalized growth,"locus YAL026C, strain drs2, active compounds read low",0.905 (active)
same,normalized growth,"locus YAL030W, strain snc1, active compounds read low",0.949
same,normalized growth,"locus YBL061C, strain skt5, active compounds read low",0.928
same,normalized growth,"locus YBR009C, strain hhf1, active compounds read low",0.85 (active)
same,normalized growth,"locus YBR023C, strain chs3, active compounds read low",0.941
same,normalized growth,"locus YBR171W, strain sec66, active compounds read low",0.92
same,normalized growth,"locus YBR231C, strain swc5, active compounds read low",0.943
same,normalized growth,"locus YBR279W, strain paf1, active compounds read low",0.963
same,normalized growth,"locus YCL011C, strain gbp2, active compounds read low",0.935
same,normalized growth,"locus YCL016C, strain dcc1, active compounds read low",0.983
same,normalized growth,"locus YCL069W, strain vba3, active compounds read low",0.927
same,normalized growth,"locus YCR088W, strain abp1, active compounds read low",0.947
same,normalized growth,"locus YDL005C, strain med2, active compounds read low",0.942
same,normalized growth,"locus YDL040C, strain nat1, active compounds read low",0.941
same,normalized growth,"locus YDR001C, strain nth1, active compounds read low",0.936
same,normalized growth,"locus YDR069C, strain doa4, active compounds read low",0.944
same,normalized growth,"locus YDR137W, strain rgp1, active compounds read low",0.931
same,normalized growth,"locus YDR159W, strain sac3, active compounds read low",0.919
same,normalized growth,"locus YDR195W, strain ref2",0.945
same,normalized growth,"locus YDR297W, strain sur2, active compounds read low",0.946
same,normalized growth,"locus YDR334W, strain swr1, active compounds read low",0.896 (active)
same,normalized growth,"locus YDR335W, strain msn5, active compounds read low",0.951
same,normalized growth,"locus YDR392W, strain spt3, active compounds read low",0.733 (active)
same,normalized growth,"locus YEL003W, strain gim4, active compounds read low",0.912 (active)
same,normalized growth,"locus YEL037C, strain rad23, active compounds read low",0.917 (active)
same,normalized growth,"locus YEL061C, strain CIN8 (second series), active compounds read low",0.922
same,normalized growth,"locus YER015W, strain faa2, active compounds read low",0.939
same,normalized growth,"locus YER016W, strain bim1, active compounds read low",0.955
same,normalized growth,"locus YER111C, strain swi4, active compounds read low",0.945
same,normalized growth,"locus YER155C, strain BEM2 (second series), active compounds read low",0.946
same,normalized growth,"locus YFR010W, strain ubp6, active compounds read low",0.928
same,normalized growth,"locus YGL167C, strain pmr1, active compounds read low",0.928
same,normalized growth,"locus YGL173C, strain kem1, active compounds read low",0.95
same,normalized growth,"locus YGL227W, strain vid30, active compounds read low",0.874 (active)
same,normalized growth,"locus YGL240W, strain doc1, active compounds read low",0.95
same,normalized growth,"locus YGL253W, strain hxk2, active compounds read low",0.944
same,normalized growth,"locus YHR013C, strain ard1, active compounds read low",0.908
same,normalized growth,"locus YHR027C, strain rpn1, active compounds read low",0.93
same,normalized growth,"locus YHR142W, strain chs7, active compounds read low",0.905
same,normalized growth,"locus YJL092W, strain hpr5, active compounds read low",0.932
same,normalized growth,"locus YJL095W, strain BCK1 (second series), active compounds read low",0.952
same,normalized growth,"locus YJL115W, strain asf1, active compounds read low",0.928
same,normalized growth,"locus YJL129C, strain trk1, active compounds read low",0.96
same,normalized growth,"locus YJL154C, strain vps35, active compounds read low",0.936
same,normalized growth,"locus YJL164C, strain tpk1, active compounds read low",0.916 (active)
same,normalized growth,"locus YJL166W, strain qcr8, active compounds read low",0.962
same,normalized growth,"locus YJL187C, strain SWE1, active compounds read low",0.939
same,normalized growth,"locus YKL160W, strain elf1, active compounds read low",0.998
same,normalized growth,"locus YKR026C, strain gcn3, active compounds read low",0.939
same,normalized growth,"locus YKR091W, strain srl3, active compounds read low",0.95
same,normalized growth,"locus YLL001W, strain dnm1, active compounds read low",1.01
same,normalized growth,"locus YLL026W, active compounds read low",0.936
same,normalized growth,"locus YLL041C, strain sdh2, active compounds read low",0.939
same,normalized growth,"locus YLR027C, strain aat2, active compounds read low",0.98
same,normalized growth,"locus YLR221C, strain rsa3, active compounds read low",0.992
same,normalized growth,"locus YLR258W, strain gsy2, active compounds read low",0.945
same,normalized growth,"locus YLR262C, strain YPT6 (second series), active compounds read low",0.925
same,normalized growth,"locus YLR320W, strain mms22, active compounds read low",0.991
same,normalized growth,"locus YLR342W, strain FKS1, active compounds read low",0.929
same,normalized growth,"locus YLR357W, strain rsc2, active compounds read low",0.991
same,normalized growth,"locus YLR370C, strain arc18, active compounds read low",0.937
same,normalized growth,"locus YLR384C, strain iki3, active compounds read low",0.925
same,normalized growth,"locus YML120C, strain ndi1, active compounds read low",0.96
same,normalized growth,"locus YMR058W, strain fet3, active compounds read low",0.929
same,normalized growth,"locus YMR125W, strain sto1, active compounds read low",0.989
same,normalized growth,"locus YMR129W, active compounds read low",0.928
same,normalized growth,"locus YMR205C, strain PFK2, active compounds read low",0.992
same,normalized growth,"locus YMR231W, strain pep5, active compounds read low",0.946
same,normalized growth,"locus YNL071W, strain lat1, active compounds read low",0.883 (active)
same,normalized growth,"locus YNL209W, strain ssb2, active compounds read low",0.957
same,normalized growth,"locus YNL248C, strain rpa49, active compounds read low",1
same,normalized growth,"locus YNL322C, strain KRE1 (second series), active compounds read low",0.934
same,normalized growth,"locus YNR049C, strain mso1, active compounds read low",0.932
same,normalized growth,"locus YOR001W, strain rrp6, active compounds read low",0.881 (active)
same,normalized growth,"locus YOR070C, strain gyp1, active compounds read low",0.938
same,normalized growth,"locus YOR080W, strain dia2, active compounds read low",0.934
same,normalized growth,"locus YOR083W, strain WHI5, active compounds read low",0.994
same,normalized growth,"locus YOR106W, strain vam3, active compounds read low",0.969
same,normalized growth,"locus YOR265W, strain rbl2, active compounds read low",0.948
same,normalized growth,"locus YOR270C, strain vph1, active compounds read low",0.895
same,normalized growth,"locus YOR290C, strain snf2, active compounds read low",0.941
same,normalized growth,"locus YPL051W, strain arl3, active compounds read low",0.988
same,normalized growth,"locus YPL078C, strain atp4, active compounds read low",1
same,normalized growth,"locus YPL106C, strain sse1, active compounds read low",0.95
same,normalized growth,"locus YPL240C, strain hsp82, active compounds read low",0.969

# From PubChem BioAssay AID1159580 (chemical genetic matrix, 2015)
